Experimental findings from the supplement of paper PMC8728848 are described below.

Shown is part of a subset that was picked to be rich in the strongest signals.

Test in all cases: glycan array binding signal (z-score within array); higher = stronger binding
What all share (conditions): glycan notation: IUPAC condensed, linker removed

One experiment has as its target Fuc(a1-2)Gal(b1-4)Glc. In a few lines: (§1)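 Glycan array binding is given as a within-array Z-score, which can be read as non-binding when negative. The arrays, 3228 of them, came from the Consortium for Functional Glycomics database and were retained only where the protein sequence was available. Z-scores were averaged across arrays of the same protein sequence at different concentrations or buffers and across linkers.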

The next experiment deals with Fuc(a1-2)Gal(b1-4)GlcNAc. In a few lines: as §1
In experiment [1] the target is Fuc(a1-2)Gal(b1-4)GlcNAc(b1-3)Gal(b1-4)GlcNAc(b1-3)Gal(b1-4)GlcNAc. The essentials: as §1
In another experiment the target is Fuc(a1-3)GlcNAc. The essentials: as §1
Experiment [2] deals with Gal(a1-3)Gal(b1-4)[Fuc(a1-3)]GlcNAc. The essentials:
as §1

Experiment [3] has as its target Gal(b1-3)[Neu5Ac(a2-6)]GlcNAc(b1-4)Gal(b1-4)Glc. In a few lines: as §1
In the next experiment the target is Gal(b1-4)Glc6S. The essentials: as §1
The target of the next experiment is Gal3S(b1-3)GalNAc. The essentials:
as §1

In the next experiment the target is Gal4S(b1-4)GlcNAc. In a few lines:
as §1

A further experiment has as its target Gal6S(b1-4)Glc. In a few lines: as §1
Another experiment deals with GalNAc(a1-3)Gal. In a few lines:
as §1

Experiment [4] has as its target Neu5Ac(a2-3)Gal(b1-3)[Fuc(a1-4)]GlcNAc. The essentials: as §1
The target of experiment [5] is Neu5Ac(a2-3)Gal(b1-4)GlcNAc. The essentials:
as §1

For experiment [6], the target named is Neu5Ac(a2-3)Gal(b1-4)[Fuc(a1-3)]GlcNAc(b1-3)Gal(b1-4)[Fuc(a1-3)]GlcNAc(b1-3)Gal(b1-4)[Fuc(a1-3)]GlcNAc. In a few lines:
as §1

The target in experiment [7] is Neu5Ac(a2-8)Neu5Ac(a2-8)Neu5Ac(a2-3)Gal(b1-4)Glc. The essentials:
as §1

Experiment [8] deals with Neu5Gc(a2-3)Gal(b1-3)[Fuc(a1-4)]GlcNAc. In a few lines: as §1
Experiment [9] has as its target Neu5Gc(a2-3)Gal(b1-4)GlcNAc. The essentials:
as §1

Experiment [10] has as its target Neu5Gc(a2-6)Gal(b1-4)GlcNAc. In a few lines: as §1
Experiment [11] has as its target Fuc(a1-2)Gal(b1-4)GlcNAc(b1-3)Gal(b1-4)GlcNAc. The essentials:
as §1

Experiment [12] has as its target Fuc(a1-2)Gal(b1-4)[Fuc(a1-3)]GlcNAc. The essentials: as §1
Experiment [13] deals with Fuc(a1-2)[GalNAc(a1-3)]Gal(b1-4)[Fuc(a1-3)]GlcNAc. The essentials:
as §1

The target in experiment [14] is Fuc(a1-3)[Gal(b1-4)]GlcNAc(b1-4)Gal(b1-4)[Fuc(a1-3)]GlcNAc(b1-4)Gal(b1-4)[Fuc(a1-3)]GlcNAc. In a few lines:
as §1

The target of the next experiment is Gal(a1-3)GalNAc. In a few lines:
as §1

In experiment [15] the target is Gal(b1-3)GlcNAc(b1-3)Gal(b1-4)Glc. The essentials:
as §1

Experiment [16] addresses Gal(b1-3)GlcNAc(b1-3)Gal(b1-4)GlcNAc. The essentials:
as §1

The target in experiment [17] is Gal(b1-3)[Fuc(a1-4)]GlcNAc(b1-3)Gal(b1-4)[Fuc(a1-3)]GlcNAc. In a few lines:
as §1

Experiment [18] deals with Gal(b1-3)[Neu5Ac(a2-6)]GalNAc. In a few lines: as §1
The target in experiment [19] is Gal(b1-3)[Neu5Ac(a2-6)]GlcNAc(b1-6)Gal(b1-4)Glc. In a few lines:
as §1

The target in a further experiment is Gal(b1-4)GlcNAc. The essentials: as §1
The target of experiment [20] is Gal(b1-4)GlcNAc(b1-3)[Gal(b1-4)GlcNAc(b1-6)]GalNAc. The essentials: as §1
The target of a further experiment is Gal3S(b1-3)GlcNAc. In a few lines:
as §1

For the next experiment, the target named is Gal3S6S(b1-4)GlcNAc. In a few lines: as §1
Experiment [21] concerns the target GlcNAc(b1-3)Gal(b1-3)GalNAc. The essentials: as §1
The target of experiment [22] is GlcNAc(b1-3)[GlcNAc(b1-6)]GlcNAc(b1-4)GlcNAc. In a few lines:
as §1

Experiment [23] addresses Neu5Ac(a2-3)Gal(b1-3)GalNAc. The essentials: as §1
The target of experiment [24] is Neu5Ac(a2-3)Gal(b1-3)GalNAc(b1-3)Gal(b1-4)GlcNAc. In a few lines:
as §1

The target of experiment [25] is Neu5Ac(a2-3)Gal(b1-3)[Fuc(a1-4)]GlcNAc(b1-3)Gal(b1-4)[Fuc(a1-3)]GlcNAc. In a few lines:
as §1

Experiment [26] concerns the target Neu5Ac(a2-3)Gal6S(b1-4)[Fuc(a1-3)]GlcNAc. The essentials: as §1
The target in experiment [27] is Neu5Ac(a2-3)[GalNAc(b1-4)]Gal(b1-4)Glc. The essentials:
as §1

The target in another experiment is Neu5Ac(a2-8)Neu5Ac. The essentials: as §1
Experiment [28] addresses Fuc(a1-2)[Gal(a1-3)]Gal(b1-4)Glc. The essentials: as §1
Experiment [29] deals with Fuc(a1-3)[Gal3S(b1-4)]GlcNAc. In a few lines:
as §1

Another experiment deals with Gal(a1-4)Gal(b1-4)Glc. The essentials:
as §1

The target of another experiment is Gal(b1-3)Gal(b1-4)GlcNAc. The essentials:
as §1

Experiment [30] has as its target Gal(b1-3)GlcNAc(b1-2)Man(a1-3)[Gal(b1-3)GlcNAc(b1-2)Man(a1-6)]Man(b1-4)GlcNAc(b1-4)GlcNAc. The essentials: as §1
Experiment [31] has as its target Gal(b1-4)GalNAc(b1-3)[Fuc(a1-2)]Gal(b1-4)GlcNAc. The essentials: as §1
The target in experiment [32] is Gal(b1-4)GlcNAc(b1-2)Man(a1-3)[Gal(b1-4)GlcNAc(b1-2)Man(a1-6)]Man(b1-4)GlcNAc(b1-4)GlcNAc. In a few lines:
as §1

The next experiment has as its target Gal3S(b1-4)GlcNAc. The essentials: as §1
The target of another experiment is Gal3S4S(b1-4)GlcNAc. In a few lines:
as §1

A further experiment concerns the target Glc(a1-6)Glc(a1-6)Glc. In a few lines: as §1
For another experiment, the target named is GlcA(b1-3)GlcNAc. In a few lines: as §1
Experiment [33] concerns the target GlcNAc(b1-3)[GlcNAc(b1-6)]Gal(b1-4)GlcNAc. In a few lines:
as §1

Experiment [34] concerns the target GlcNAc(b1-3)[GlcNAc(b1-6)]GalNAc. The essentials: as §1
In experiment [35] the target is GlcNAc(b1-4)Gal(b1-4)GlcNAc. The essentials:
as §1

The target in the next experiment is Kdn(a2-3)Gal(b1-4)GlcNAc. In a few lines:
as §1

For experiment [36], the target named is Man(a1-2)Man(a1-2)Man(a1-6)[Man(a1-3)]Man. In a few lines: as §1
Experiment [37] addresses Man(a1-2)Man(a1-6)[Man(a1-3)]Man(a1-6)[Man(a1-2)Man(a1-2)Man(a1-3)]Man. In a few lines: as §1
The target in experiment [38] is Neu5Ac(a2-3)Gal(b1-3)GlcNAc(b1-3)Gal(b1-3)GlcNAc. In a few lines:
as §1

Experiment [39] deals with Neu5Ac(a2-3)Gal(b1-4)GlcNAc(b1-3)Gal(b1-4)GlcNAc(b1-3)Gal(b1-4)GlcNAc. The essentials: as §1
Experiment [40] addresses Neu5Ac(a2-3)Gal(b1-4)GlcNAc(b1-3)Gal(b1-4)[Fuc(a1-3)]GlcNAc. The essentials:
as §1

For experiment [41], the target named is Neu5Ac(a2-3)Gal(b1-4)[Fuc(a1-3)]GlcNAc. In a few lines: as §1
For experiment [42], the target named is Neu5Ac(a2-6)Gal(b1-4)GlcNAc(b1-2)Man(a1-3)[Gal(b1-4)GlcNAc(b1-2)Man(a1-6)]Man(b1-4)GlcNAc(b1-4)GlcNAc. In a few lines:
as §1

Experiment [43] concerns the target Neu5Ac(a2-6)Gal(b1-4)GlcNAc(b1-2)Man(a1-3)[Neu5Ac(a2-6)Gal(b1-4)GlcNAc(b1-2)Man(a1-6)]Man(b1-4)GlcNAc(b1-4)GlcNAc. The essentials: as §1
Experiment [44] addresses Neu5Ac(a2-6)Gal(b1-4)GlcNAc(b1-3)Gal(b1-4)[Fuc(a1-3)]GlcNAc(b1-3)Gal(b1-4)[Fuc(a1-3)]GlcNAc. The essentials:
as §1

B1: RegIIIbeta (Mus musculus), P35230 (protein)
chain: MLPPTACSVMSWMLLSCLMLLSQVQGEDSLKNIPSARISCPKGSQAYGSYCYALFQIPQTWFDAELACQKRPGGHLVSVLNSAEASFLSSMVKRTGNSYQYTWIGLHDPTLGAEPNGGGWEWSNNDVMNYFNWERNPSTALDRAFCGSLSRASGFLKWRDMTCEVKLPYVCKFTG
Turning to B1, the “glycan array binding signal (z-score)” value is -0.114 with Fuc(a1-2)Gal(b1-4)Glc; -0.116 with Fuc(a1-2)Gal(b1-4)GlcNAc; 0.15 in experiment [1]; -0.114 with Fuc(a1-3)GlcNAc; -0.098 in [2]; -0.105 in [3]. Further, the “glycan array binding signal (z-score)” value with Gal(b1-4)Glc6S was -0.119; in the experiment with Gal3S(b1-3)GalNAc, -0.124; in the experiment with Gal4S(b1-4)GlcNAc, 0.188; with Gal6S(b1-4)Glc, -0.116; in the experiment with GalNAc(a1-3)Gal, -0.109; in [4], -0.103. The “glycan array binding signal (z-score)” value was -0.071 in experiment [5]; 0.086 in [6]; -0.118 in experiment [7]; 0.106 in experiment [8]; -0.116 in [9]; -0.122 in [10].

B2: CTMLA2 (Anopheles gambiae), Q7Q7F8 (protein)
chain: MNLMITILIAVITVVRGDLSVPKTVDDILQQNPCLCPCKPFEEKEYFIPISRTSDWFGAVAYCHSVGMELAEVLNEDEARAMGEVIAEEESDSDDEFYWIGANDLGVQGTYRWALAGRPVLYSQWAAGEPNHARGENGQQPAERCVAVAMDKYEWNDFQCTQQKPFICQQFRKH
In the case of B2, the “glycan array binding signal (z-score)” value is 0.14 in the experiment with Fuc(a1-2)Gal(b1-4)Glc; -0.253 in experiment [11]; -0.269 in experiment [12]; 0.192 in [13]; -0.011 in experiment [14]; 0.077 in the experiment with Gal(a1-3)GalNAc. Also, the “glycan array binding signal (z-score)” value is 4.14 in experiment [15]; -0.58 in experiment [16]; -0.224 in experiment [17]; -0.277 in [18]; -0.49 in experiment [19]; -0.338 with Gal(b1-4)GlcNAc. Besides, the “glycan array binding signal (z-score)” value in experiment [20] was 0.036; with Gal3S(b1-3)GlcNAc it was 1.6; with Gal3S6S(b1-4)GlcNAc, 1.36; in [21], 1.18; in experiment [22], 0.928; in experiment [23], -0.51. Besides, the “glycan array binding signal (z-score)” value in experiment [24] was 0.102; in [25], -0.129; in [26] it was -0.274; in [27], -0.435; with Neu5Ac(a2-8)Neu5Ac it was -0.246.

B3: BDCA2 ex-domain (Homo sapiens) (protein)
chain: MASHHHHHHIEGRGLNDIFEAQKIEWHESLVPRGSCPTPWTSFQSSCYFISTGMQSWTKSQKNCSVMGADLVVINTREEQDFIIQNLKRNSSYFLGLSDPGGRRHWQWVDQTPYNENVTFWHSGEPNNLDERCAIINFRSSEEWGWNDIHCHVPQKSICKMKKIY
Regarding B3, the “glycan array binding signal (z-score)” value is -0.318 in the experiment with Fuc(a1-2)Gal(b1-4)Glc; -0.022 in experiment [28]; -0.3 in the experiment with Fuc(a1-3)GlcNAc; -0.204 in experiment [29]; 0.336 in the experiment with Gal(a1-4)Gal(b1-4)Glc; -0.245 with Gal(b1-3)Gal(b1-4)GlcNAc. Besides, the “glycan array binding signal (z-score)” value is 8.6 in experiment [30]; -0.375 in experiment [31]; 13.2 in experiment [32]; -0.181 with Gal3S(b1-4)GlcNAc; 1.81 in the experiment with Gal3S4S(b1-4)GlcNAc; -0.187 with Glc(a1-6)Glc(a1-6)Glc. The “glycan array binding signal (z-score)” value in the experiment with GlcA(b1-3)GlcNAc is -0.1; in experiment [33], -0.208; in [34], -0.347; in experiment [35], 0.139; in the experiment with Kdn(a2-3)Gal(b1-4)GlcNAc, 0.619; in experiment [36], -0.128. Moreover, the “glycan array binding signal (z-score)” value in [37] is -0.559; in experiment [38] it was -0.143; in experiment [39] it was 1.33; in [40], 0.601; in experiment [41], -0.385; in experiment [26], -0.35. Also, the “glycan array binding signal (z-score)” value in experiment [42] was 2.93; in [43], -0.101; in experiment [44], 0.319; in experiment [8], -0.317.
